PubChem BioAssay (EPA / NIEHS)
Calls of active or inactive are those of the source. How the source made its calls: active means hit-call score of the fitted dose curve at least 0.9, where 1 is the maximum; inactive means score below 0.9.

Key:
Settings in all cases: mRNA level, 48 h; actives raise or lower the signal
[1] = read-out: Pro-epidermal growth factor (Homo sapiens) (UniProt P01133); experiment: LTEA_HepaRG_EGF: Life Technologies and Expression Analysis (LTEA) Assay for Epidermal growth factor (EGF) using HepaRG (AID 2283489)
Outline: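 HepaRG cells (~100,000/well, 48 h pre-culture) exposed in duplicate for 48 h in serum-free induction medium to 8 half-log concentrations up to 100 uM in 0.5% DMSO. EGF mRNA by qRT-PCR, normalized to ACTB/GAPDH/POLR2A; bidirectional fit versus DMSO.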

[2] = read-out: Ezrin (EZR), EZR (gene 7430); experiment: LTEA_HepaRG_EZR: Life Technologies and Expression Analysis (LTEA) Assay for Ezrin (EZR) using HepaRG (AID 2283491)
Outline: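 HepaRG, 48 h chemical exposure, 8-pt half-log series from 100 uM, 0.5% DMSO vehicle, duplicates. Read-out: EZR mRNA by TaqMan qRT-PCR (Fluidigm array), housekeeping-normalized; bidirectional curve fit vs DMSO baseline.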

[3] = read-out: CYP3A5 (gene 1577); experiment: LTEA_HepaRG_CYP3A5: Life Technologies and Expression Analysis (LTEA) Assay for CYP3A5 using HepaRG (AID 2283493)
Outline: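 mRNA levels were quantified by qRT-PCR on Fluidigm arrays and normalized to three housekeeping genes. Differentiated HepaRG cells received 48 h exposure (top 100 uM, half-log steps, 0.5% DMSO vehicle, duplicate); bidirectional fitting versus DMSO.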

[4] = read-out: Fatty Acid-Binding Protein 1 (FABP1), FABP1 (gene 2168); experiment: LTEA_HepaRG_FABP1: Life Technologies and Expression Analysis (LTEA) Assay for Fatty Acid-Binding Protein 1 (FABP1) using HepaRG (AID 2283494)
Outline: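 FABP1 expression by TaqMan qRT-PCR, normalised to three housekeeping genes, in HepaRG cells after 48 h chemical treatment. Eight-point half-log series topping at 100 uM in 0.5% DMSO, duplicates; gain or loss fitted relative to vehicle.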

[5] = read-out: Cytochrome P450 4A22 (Homo sapiens) (UniProt Q5TCH4); experiment: LTEA_HepaRG_CYP4A22: Life Technologies and Expression Analysis (LTEA) Assay for Cytochrome P450 4A22 (CYP4A22) using HepaRG (AID 2283495)
Outline: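 Differentiated HepaRG cells in serum-free induction medium exposed 48 h in duplicate to eight half-log concentrations up to 100 uM in 0.5% DMSO. CYP4A22 mRNA quantified by TaqMan qRT-PCR, normalized to ACTB, GAPDH and POLR2A; bidirectional fit versus DMSO.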

[6] = read-out: Cytochrome P450 7A1 (Homo sapiens) (UniProt P22680); experiment: LTEA_HepaRG_CYP7A1: Life Technologies and Expression Analysis (LTEA) Assay for Cytochrome P450 7A1 (CYP7A1) using HepaRG (AID 2283496)
Outline: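 HepaRG, 48 h exposure, 8-pt half-log series from 100 uM, 0.5% DMSO vehicle, duplicates. Readout: TaqMan qRT-PCR mRNA vs three housekeeping genes; bidirectional curve fit against DMSO baseline.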

[7] = read-out: Cytochrome P450 3A4 (Homo sapiens) (UniProt P08684); experiment: LTEA_HepaRG_CYP3A4: Life Technologies and Expression Analysis (LTEA) Assay for CYP3A4 using HepaRG (AID 2283487)
Outline: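 CYP3A4 transcript measured by TaqMan qRT-PCR and normalized to three housekeeping genes after 48 h chemical exposure of human HepaRG cells. Top concentration 100 uM, half-log steps, 0.5% DMSO vehicle; gain or loss fitted against DMSO baseline.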

[8] = read-out: Cytochrome P450 3A7 (Homo sapiens) (UniProt P24462); experiment: LTEA_HepaRG_CYP3A7: Life Technologies and Expression Analysis (LTEA) Assay for CYP3A7 using HepaRG (AID 2283492)
Outline: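 Differentiated HepaRG cells in serum-free induction medium exposed 48 h in duplicate to 8-point half-log series from 100 uM top in 0.5% DMSO. CYP3A7 mRNA by qRT-PCR, normalized to ACTB/GAPDH/POLR2A, bidirectional fit versus DMSO.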

[9] = read-out: DNA damage-inducible transcript 3 (DDIT3), DDIT3 (gene 1649); experiment: LTEA_HepaRG_DDIT3: Life Technologies and Expression Analysis (LTEA) Assay for DNA damage-inducible transcript 3 (DDIT3) using HepaRG (AID 2283488)
Outline: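 DDIT3 transcript was quantified by qRT-PCR with ACTB/GAPDH/POLR2A normalization after 48 h chemical treatment of differentiated HepaRG cells in 0.5% DMSO. Dosing was eight-point, half-log, top 100 uM, duplicate wells. Curves fitted bidirectionally versus DMSO.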

[10] = read-out: Early growth response protein 1 (EGR1) transcription factor, EGR1 (gene 1958); experiment: LTEA_HepaRG_EGR1: Life Technologies and Expression Analysis (LTEA) Assay for Early growth response protein 1 (EGR1) transcription factor using HepaRG (AID 2283490)
Outline: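 EGR1 transcript levels quantified by qRT-PCR (Fluidigm arrays) against three housekeeping genes after 48 h chemical exposure of HepaRG cells. Eight-point half-log series topping at 100 uM, 0.5% DMSO vehicle, analyzed for gain or loss.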

Sequence of Cytochrome P450 3A4 (Homo sapiens) (P08684 whole entry, looked up): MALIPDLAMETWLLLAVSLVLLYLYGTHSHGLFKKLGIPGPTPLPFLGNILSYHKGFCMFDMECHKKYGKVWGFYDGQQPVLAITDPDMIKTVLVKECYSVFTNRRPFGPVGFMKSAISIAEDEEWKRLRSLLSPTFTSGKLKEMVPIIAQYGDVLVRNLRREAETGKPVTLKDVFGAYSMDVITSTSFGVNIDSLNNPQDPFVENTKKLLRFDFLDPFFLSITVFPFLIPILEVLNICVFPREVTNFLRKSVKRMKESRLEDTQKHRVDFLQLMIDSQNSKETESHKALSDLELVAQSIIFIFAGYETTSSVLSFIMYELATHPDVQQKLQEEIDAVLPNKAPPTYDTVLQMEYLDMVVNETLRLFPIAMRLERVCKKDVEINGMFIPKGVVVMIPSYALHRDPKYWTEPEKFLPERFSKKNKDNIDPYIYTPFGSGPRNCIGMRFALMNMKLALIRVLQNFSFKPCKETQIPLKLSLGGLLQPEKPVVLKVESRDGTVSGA
Sequence of Cytochrome P450 3A7 (Homo sapiens) (P24462 whole entry, looked up): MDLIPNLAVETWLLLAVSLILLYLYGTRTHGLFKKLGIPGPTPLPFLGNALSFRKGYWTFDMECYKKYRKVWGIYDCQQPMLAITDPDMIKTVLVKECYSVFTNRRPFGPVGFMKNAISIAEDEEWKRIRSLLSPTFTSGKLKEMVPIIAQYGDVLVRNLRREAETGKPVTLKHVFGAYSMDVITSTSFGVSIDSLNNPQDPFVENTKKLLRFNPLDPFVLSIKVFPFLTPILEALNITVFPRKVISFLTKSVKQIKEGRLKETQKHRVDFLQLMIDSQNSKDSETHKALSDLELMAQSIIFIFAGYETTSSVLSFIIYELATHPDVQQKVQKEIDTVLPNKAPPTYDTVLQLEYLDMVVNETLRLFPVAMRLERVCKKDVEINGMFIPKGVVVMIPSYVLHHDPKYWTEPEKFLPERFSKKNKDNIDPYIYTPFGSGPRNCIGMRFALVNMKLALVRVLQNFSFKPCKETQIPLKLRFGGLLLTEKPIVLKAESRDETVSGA

Question: Which results are given for `CCN(CC)C(=O)c1cccc(C)c1`?
Answer: outcome [1]: inactive; outcome [2]: inactive; outcome [3]: inactive; outcome [4]: inactive; outcome [5]: inactive; outcome [6]: inactive

Question: `CCOC(=O)C(C)Oc1ccc(Oc2nc3ccc(Cl)cc3o2)cc1` (stereo not drawn) was tested. Which outcome [7] did it give?
Answer: inactive

Question: What about the outcome [1] of the same compound?
Answer: inactive

Question: And the outcome [2]?
Answer: inactive

Question: What about the outcome [8] of the same compound?
Answer: inactive

Question: And the outcome [3]?
Answer: inactive

Question: What about the outcome [4] of the same compound?
Answer: inactive

Question: And the outcome [5]?
Answer: inactive

Question: What about the AC50 [6] of the same compound?
Answer: 19.9 µM (active)

Question: What does the source list for `CCCCC(CC)CN1C(=O)C2C3C=CC(C3)C2C1=O` (stereo not drawn)?
Answer: AC50 [7]: 91 µM (active); outcome [1]: inactive; outcome [2]: inactive; AC50 [8]: 85.7 µM (active); outcome [3]: inactive; AC50 [4]: 72.5 µM (active); AC50 [5]: 62.5 µM (active); AC50 [6]: 73.6 µM (active)

Question: With `CC1(C)C(C=C(Cl)Cl)C1C(=O)OCc1cccc(Oc2ccccc2)c1` (stereo not drawn) as the compound, how does the AC50 [7] read?
Answer: 22.6 µM (active)

Question: And the outcome [1]?
Answer: inactive

Question: And the outcome [2]?
Answer: inactive

Question: What about the AC50 [8] of the same compound?
Answer: 18.3 µM (active)

Question: And the outcome [3]?
Answer: inactive

Question: What about the outcome [4] of the same compound?
Answer: inactive

Question: And the outcome [5]?
Answer: inactive

Question: And the outcome [6]?
Answer: inactive

Question: `N[C@@H](Cc1cc(I)c(Oc2ccc(O)c(I)c2)c(I)c1)C(=O)O` was tested. Which outcome [1] did it give?
Answer: inactive

Question: What about the outcome [2] of the same compound?
Answer: inactive

Question: What about the AC50 [4] of the same compound?
Answer: 40 µM (active)

Question: And the AC50 [5]?
Answer: 0.00445 µM (active)

Question: And the AC50 [6]?
Answer: 40 µM (active)

Question: Which results are given for `CC(=O)S[C@@H]1CC2=CC(=O)CC[C@]2(C)[C@H]2CC[C@@]3(C)[C@@H](CC[C@@]34CCC(=O)O4)[C@H]12`?
Answer: outcome [1]: inactive; AC50 [2]: 0.387 µM (active); AC50 [3]: 50 µM (active); AC50 [4]: 54.4 µM (active); AC50 [5]: 50 µM (active); AC50 [6]: 62.4 µM (active)

Question: `C#C[C@]1(O)CC[C@H]2[C@@H]3CCC4=CC(=O)CC[C@@H]4[C@H]3CC[C@@]21CC` was tested. Which outcome [7] did it give?
Answer: inactive

Question: And the outcome [1]?
Answer: inactive

Question: And the outcome [2]?
Answer: inactive

Question: And the outcome [3]?
Answer: inactive

Question: And the AC50 [4]?
Answer: 0.713 µM (active)

Question: And the outcome [5]?
Answer: inactive

Question: What about the AC50 [6] of the same compound?
Answer: 0.056 µM (active)

Question: How did the outcome [7] turn out when `O=C(c1ccc(O)cc1O)c1ccc(O)cc1O` was run?
Answer: inactive

Question: And the outcome [1]?
Answer: inactive

Question: What about the outcome [2] of the same compound?
Answer: inactive

Question: What about the outcome [8] of the same compound?
Answer: inactive

Question: What about the outcome [3] of the same compound?
Answer: inactive

Question: What about the outcome [4] of the same compound?
Answer: inactive

Question: And the outcome [5]?
Answer: inactive

Question: And the outcome [6]?
Answer: inactive

Question: How did the outcome [9] turn out when `c1ccc2[nH]c(-c3cscn3)nc2c1` was run?
Answer: inactive

Question: And the outcome [1]?
Answer: inactive

Question: What about the outcome [10] of the same compound?
Answer: inactive

Question: What about the outcome [2] of the same compound?
Answer: inactive

Question: What about the outcome [3] of the same compound?
Answer: inactive

Question: What about the outcome [4] of the same compound?
Answer: inactive

Question: What about the outcome [5] of the same compound?
Answer: inactive

Question: And the outcome [6]?
Answer: inactive

Question: How did the AC50 [7] turn out when `Cc1nn(C)c(Oc2ccccc2)c1C=NOCc1ccc(C(=O)OC(C)(C)C)cc1` was run?
Answer: 1.84 µM (active)

Question: And the outcome [1]?
Answer: inactive

Question: And the AC50 [2]?
Answer: 3.29 µM (active)

Question: What about the AC50 [8] of the same compound?
Answer: 1.37 µM (active)

Question: What about the AC50 [3] of the same compound?
Answer: 9.26 µM (active)

Question: What about the AC50 [4] of the same compound?
Answer: 7.21 µM (active)

Question: What about the AC50 [5] of the same compound?
Answer: 2.91 µM (active)

Question: What about the AC50 [6] of the same compound?
Answer: 34.7 µM (active)

Question: Which results are given for `CCCN(CCC)c1c([N+](=O)[O-])cc(C(F)(F)F)c(N)c1[N+](=O)[O-]`?
Answer: AC50 [7]: 7.3 µM (active); AC50 [1]: 21.2 µM (active); outcome [2]: inactive; outcome [8]: inactive; outcome [3]: inactive; AC50 [4]: 24.9 µM (active); AC50 [5]: 22 µM (active); AC50 [6]: 36.6 µM (active)

Question: What does the source list for `OB(O)O`?
Answer: outcome [7]: inactive; outcome [1]: inactive; outcome [2]: inactive; outcome [8]: inactive; outcome [3]: inactive; outcome [4]: inactive; outcome [5]: inactive; outcome [6]: inactive
